In PubChem BioAssay AID2061305 (National Center for Advancing Translational Sciences (NCATS), 2025):
Results filed as inconclusive are left out. Calls of active or inactive are those of the source. Calls follow the shape of the dose curve; as a rule, active = well fitted inhibition curve with a large enough effect; inconclusive = small, poorly fitted or top-dose-only effect; inactive = flat fitted curve, though single readings scatter. Where a SMILES comes first, the peptide text is derived from it. [ ]: non-standard residue; d: D form. Dolaproine = CO[C@@H]([C@@H]1CCCN1)[C@@H](C)C(=O)O; Dil = CC[C@H](C)[C@H](NC)[C@@H](CC(=O)O)OC; NMeV = CN[C@H](C(=O)O)C(C)C

Assay: Identification of antibody-drug conjugate (ADC) payloads which are substrates of ATP-binding cassette drug efflux transporters: ABCB1-HeLa-KB-3-1 cell line
Conditions: KB-3-1 (HeLa derivative) viability, CellTiter-Glo, 48 h
Source text: Antibody-drug conjugates (ADCs) feature an antibody recognizing a specific protein joined to a potent toxic payload. Numerous antibody-drug conjugates have received FDA approval; however, clinical resistance arises. Resistance mechanisms include decreased expression or mutation of the antibody target, impaired payload release, or increased expression of ATP-binding cassette (ABC) efflux transporters associated with multidrug resistance. We therefore sought to characterize the interaction of ABC multidrug transporters with ADC payloads. We performed a high-throughput screen with 27 common ADC payloads using cells lines expressing ABC transporters P-glycoprotein (P-gp, encoded by ABCB1) or ABCG2 (encoded by ABCG2). Confirmatory assays were also performed using cells transfected to express P-gp, ABCG2, or MRP1 (encoded by ABCC1). Several commonly used ADC payloads were substrates of P-gp, including calicheamicin gamma1, monomethyl auristatin E, DM1, and DM4. All the pyrrolobenzodiazepines tested - SJG136, SGD-1882, SG2057, and SG3199 - were substrates of P-gp, ABCG2, and MRP1. […] These findings highlight the risk of transporter-mediated resistance with certain ADC payloads and underscore the importance of selecting payloads that evade ABC transporter recognition in future ADC development.
HEK-293 cells were transfected with empty vector (pcDNA) or vector containing the human ABCB1 (MDR-19), ABCG2 (R-5), or ABCC1 gene (MRP1) and were maintained in EMEM with 2 mg/mL G418 added to maintain transporter expression. The HeLa derivative KB-3-1 and the P-gp overexpressing KB-8-5-11 subline were maintained in DMEM; KB-8-5-11 additionally received 100 ng/mL colchicine. H460 parental cells were obtained from the Division of Cancer Treatment and Diagnosis Tumor Repository, National Cancer Institute at Frederick, MD and were cultured in RPMI. The ABCG2 expressing subline H460 MX20 was generated by selecting H460 cells in 20 nM mitoxantrone. Media in all cases was supplemented with 10% FBS and 1% penicillin-streptomycin. We explored 27 common ADC payloads, in two orthogonal, paired cell line sets-a drug selected and transfected set for each transporter--to identify substrates of the ABC transporters P-gp and ABCG2. Compounds were sourced from Levena Biopharma (San Diego, CA), Selleck Chem (Houston, TX), ChemieTek (Indianapolis, IN), or Microsource Discovery Systems (Gaylordsville, CT). Screening was performed as previously described. Briefly, cells were plated at a density of 500 cells/well in 1536 well plates with compounds added using a 1536-head pin tool (Kalypsys, San Diego CA). Cells were incubated with cytotoxic drugs and processed with CellTiter Glo reagent (Promega, Madison, WI) to determine viability after 48 hours. P-gp substrates were identified by comparing compound activity between paired sets of low-expressing (sensitive) and over-expressing (resistant) cell lines.

SMILES | Potency
CC[C@H](C)[C@@H]([C@H](N)CC(=O)N1CCC[C@H]1[C@H](OC)[C@@H](C)C(=O)N[C@@H](Cc1ccccc1)c1nccs1)N(C)C(=O)[C@@H](NC(=O)[C@@H](NC)C(C)C)C(C)C | 0.1 nM (active)
CC[C@H](C)[C@@H]([C@@H](CC(=O)N1CCC[C@H]1[C@H](OC)[C@@H](C)C(=O)N[C@@H](Cc1ccccc1)C(=O)O)OC)N(C)C(=O)[C@@H](NC(=O)[C@@H](NC)C(C)C)C(C)C (H-[NMeV]V[Dil][Dolaproine]F-OH) | 66.6 nM (active)
CCc1c2c(nc3ccc(O)cc13)-c1cc3c(c(=O)n1C2)COC(=O)[C@]3(O)CC | 472 nM (active)
CN(C)CCOc1ccc2[nH]c(C(=O)N3C[C@@H](CCl)c4c3cc(O)c3ccccc43)cc2c1 | 0.3 nM (active)
COc1cccc2c1C(=O)c1c(O)c3c(c(O)c1C2=O)C[C@@](O)(C(=O)CO)C[C@@H]3O[C@H]1C[C@H]2[C@H](O[C@@H]3[C@@H](OC)OCCN32)[C@H](C)O1 | 0.3 nM (active)
CC[C@H](C)[C@@H]([C@H](N)CC(=O)N1CCC[C@H]1[C@H](OC)[C@@H](C)C(=O)N[C@@H](Cc1ccccc1)c1nccs1)N(C)C(=O)[C@@H](NC(=O)[C@H](C(C)C)N(C)C)C(C)C | 0.0748 nM (active)
COC(=O)c1cc2c3c(cc(O)c2[nH]1)N(C(=O)c1cc2cc(OC)c(OC)c(OC)c2[nH]1)CC3CCl (centres undefined) | 0.5 nM (active)
CCN[C@H]1CO[C@@H](O[C@H]2[C@H](O[C@H]3C#C/C=C\C#C[C@]4(O)CC(=O)C(NC(=O)OC)=C3/C4=C\CSSSC)O[C@H](C)[C@@H](NO[C@H]3C[C@H](O)[C@H](SC(=O)c4c(C)c(I)c(O[C@@H]5O[C@@H](C)[C@H](O)[C@@H](OC)[C@H]5O)c(OC)c4OC)[C@@H](C)O3)[C@@H]2O)C[C@@H]1OC | 1.3 nM (active)
CC(C)(C)OC(=O)Nc1ccc2[nH]c(C(=O)N3C[C@@H](CCl)c4c3cc(O)c3ccccc43)cc2c1 | 5.9 nM (active)
CC[C@]1(O)CC2CN(CCc3c([nH]c4ccccc34)[C@@](C(=O)OC)(c3cc4c(cc3OC)N(C)[C@H]3[C@@](O)(C(=O)OC)[C@H](OC(C)=O)[C@]5(CC)C=CCN6CC[C@]43[C@@H]65)C2)C1 (some centres undefined) | 6.7 nM (active)
COc1cc2cc(c1Cl)N(C)C(=O)C[C@H](O)[C@]1(C)O[C@H]1[C@H](C)C1C[C@@](O)(NC(=O)O1)[C@H](OC)/C=C/C=C(\C)C2 | 4720 nM (active)
CCN(C(C)=O)[C@H]1CO[C@@H](O[C@H]2[C@H](O[C@H]3C#C/C=C\C#C[C@]4(O)CC(=O)C(NC(=O)OC)=C3/C4=C\CSSSC)O[C@H](C)[C@@H](NO[C@H]3C[C@H](O)[C@H](SC(=O)c4c(C)c(I)c(O[C@@H]5O[C@@H](C)[C@H](O)[C@@H](OC)[C@H]5O)c(OC)c4OC)[C@@H](C)O3)[C@@H]2O)C[C@@H]1OC | 8.4 nM (active)
COc1ccc(C2=CN3C(=O)c4cc(OC)c(OCCCOc5cc6c(cc5OC)C(=O)N5C=C(c7ccc(N)cc7)C[C@@H]5C=N6)cc4N=C[C@H]3C2)cc1 | 52.9 nM (active)
COc1cccc2c1C(=O)c1c(O)c3c(c(O)c1C2=O)C[C@@](O)(C(=O)CO)C[C@@H]3O[C@H]1C[C@H](N)[C@H](O)[C@H](C)O1 | 236 nM (active)
